# Results: the supplement of paper PMC8728848
# The entries come from a sample that favours the strongest signals as a whole.
# Legend:
# Assay in all cases: glycan array binding signal (z-score within array); higher = stronger binding
# Details in all cases: glycan notation: IUPAC condensed, linker removed
# [1] = biological target: Fuc(a1-2)Gal(b1-3)[Fuc(a1-4)]GlcNAc
# Method in brief: (§1)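 Arrays were curated from the Consortium for Functional Glycomics database, 3228 in total, and kept only where the protein sequence was available. Binding is expressed as a within-array Z-score. This score was averaged across arrays of the same protein sequence at different concentrations or buffers and across linkers, and negative values can be read as non-binding.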
# Fuc(a1-2)[Gal(a1-3)]Gal = biological target: Fuc(a1-2)[Gal(a1-3)]Gal
# Method in brief: as §1
# [2] = biological target: Fuc(a1-2)[Gal(a1-3)]Gal(b1-4)Glc
# Method in brief: as §1
# [3] = biological target: Fuc(a1-2)[GalNAc(a1-3)]Gal(b1-3)GalNAc(a1-3)[Fuc(a1-2)]Gal(b1-4)GlcNAc
# Method in brief: as §1
# [4] = biological target: Fuc(a1-2)[GalNAc(a1-3)]Gal(b1-3)GalNAc(b1-3)Gal(a1-4)Gal(b1-4)Glc
# Method in brief: as §1
# [5] = biological target: Fuc(a1-2)[GalNAc(a1-3)]Gal(b1-3)GlcNAc(b1-2)Man(a1-3)[Fuc(a1-2)[GalNAc(a1-3)]Gal(b1-3)GlcNAc(b1-2)Man(a1-6)]Man(b1-4)GlcNAc(b1-4)[Fuc(a1-6)]GlcNAc
# Method in brief: as §1
# [6] = biological target: Fuc(a1-2)[GalNAc(a1-3)]Gal(b1-4)GlcNAc(b1-6)GalNAc
# Method in brief: as §1
# Gal(a1-3)Gal(b1-3)GlcNAc = biological target: Gal(a1-3)Gal(b1-3)GlcNAc
# Method in brief: as §1
# Gal(a1-3)Gal(b1-4)Glc = biological target: Gal(a1-3)Gal(b1-4)Glc
# Method in brief: as §1
# [7] = biological target: Gal(a1-3)Gal(b1-4)GlcNAc(b1-2)Man(a1-3)[Gal(a1-3)Gal(b1-4)GlcNAc(b1-2)Man(a1-6)]Man(b1-4)GlcNAc(b1-4)GlcNAc
# Method in brief: as §1
# [8] = biological target: Gal(a1-3)Gal(b1-4)[Fuc(a1-3)]GlcNAc(b1-2)Man(a1-3)[Gal(a1-3)Gal(b1-4)[Fuc(a1-3)]GlcNAc(b1-2)Man(a1-6)]Man(b1-4)GlcNAc(b1-4)GlcNAc
# Method in brief: as §1
# Gal(a1-3)GalNAc = biological target: Gal(a1-3)GalNAc
# Method in brief: as §1
# [9] = biological target: Gal(a1-3)[Gal(a1-4)]Gal(b1-4)GlcNAc
# Method in brief: as §1
# [10] = biological target: Gal(a1-4)Gal(b1-4)GlcNAc(b1-2)Man(a1-3)[Gal(a1-4)Gal(b1-4)GlcNAc(b1-2)Man(a1-6)]Man(b1-4)GlcNAc(b1-4)GlcNAc
# Method in brief: as §1
# [11] = biological target: Gal(a1-4)Gal(b1-4)GlcNAc(b1-3)Gal(b1-4)Glc
# Method in brief: as §1
# Gal(b1-3)Gal(b1-4)GlcNAc = biological target: Gal(b1-3)Gal(b1-4)GlcNAc
# Method in brief: as §1
# Gal(b1-3)GlcNAc = biological target: Gal(b1-3)GlcNAc
# Method in brief: as §1
# [12] = biological target: Gal(b1-3)GlcNAc(b1-3)Gal(b1-4)GlcNAc
# Method in brief: as §1
# [13] = biological target: Gal(b1-3)GlcNAc(b1-3)Gal(b1-4)[Fuc(a1-3)]GlcNAc(b1-6)[Gal(b1-3)GlcNAc(b1-3)]Gal(b1-4)Glc
# Method in brief: as §1
# [14] = biological target: Gal(b1-3)[Fuc(a1-4)]GlcNAc(b1-2)Man(a1-3)[Gal(b1-3)[Fuc(a1-4)]GlcNAc(b1-2)Man(a1-6)]Man(b1-4)GlcNAc(b1-4)[Fuc(a1-6)]GlcNAc
# Method in brief: as §1
# Gal(b1-4)Glc6S = biological target: Gal(b1-4)Glc6S
# Method in brief: as §1
# [15] = biological target: Gal(b1-4)GlcNAc(a1-6)Gal(b1-4)GlcNAc
# Method in brief: as §1
# [16] = biological target: Gal(b1-4)GlcNAc(b1-2)Man(a1-3)[Gal(b1-4)GlcNAc(b1-2)Man(a1-6)]Man(b1-4)GlcNAc(b1-4)GlcNAc
# Method in brief: as §1
# [17] = biological target: Gal(b1-4)GlcNAc(b1-2)[Gal(b1-4)GlcNAc(b1-4)]Man(a1-3)[Gal(b1-4)GlcNAc(b1-2)[Gal(b1-4)GlcNAc(b1-6)]Man(a1-6)]Man(b1-4)GlcNAc(b1-4)GlcNAc
# Method in brief: as §1
# [18] = biological target: Gal(b1-4)GlcNAc(b1-3)Gal(b1-3)GalNAc
# Method in brief: as §1
# [19] = biological target: Gal(b1-4)GlcNAc(b1-3)Gal(b1-4)GlcNAc(b1-2)Man(a1-3)[Gal(b1-4)GlcNAc(b1-3)Gal(b1-4)GlcNAc(b1-2)Man(a1-6)]Man(b1-4)GlcNAc(b1-4)GlcNAc
# Method in brief: as §1
# [20] = biological target: Gal(b1-4)GlcNAc(b1-3)Gal(b1-4)GlcNAc(b1-2)[Gal(b1-4)GlcNAc(b1-3)Gal(b1-4)GlcNAc(b1-6)]Man(a1-6)[Gal(b1-4)GlcNAc(b1-3)Gal(b1-4)GlcNAc(b1-2)Man(a1-3)]Man(b1-4)GlcNAc(b1-4)[Fuc(a1-6)]GlcNAc
# Method in brief: as §1
binder,measurement,setting,value
PX14375C-bth-509-28-509 (Bacteroides thetaiotaomicron) (protein) RSPQGQFTEDDNPNALVNGKIYNVYTMMRSFDITAGTPAIAIHYLRSEDSEKGSIPSDGSDVAEMYDDFLYTPTNGLLGSYWGKNYAIIYQCNDILDAIAEKETAGQTETEDIINKGEASFFRAYCYFNLVRAFGEVPLVTYKINDASEANIPKTTADKIYEQIDTDLKTAEESLPETWSTEYTGRLTWGAARSLHARTYMMRSDWDNMYKASTDVINKGLYNLKTPYNEIFTDDGENSGGSIFELQCTATAALPQSDVIGSQFCEVQGVRGAGQWDLGWGWHMATQLMADAYETGDPRKNATLLYFRKTDDEPITPENTNEPYGESPISPAMGAYFNKKAYTDPALRKEYTNKGFWVNIRLIRYSDVVLMAAEAANEKNIPGEAVDYLEMVRARARGTNTNILPKITTNDQGELREAIRHERRVELGLEPDRFYDLVRWGIASEVLHAAGKVNYQDKNALLPLPQSEIDKSKGVLVQNPDY,glycan array binding signal (z-score),[1],-0.397
same,glycan array binding signal (z-score),Fuc(a1-2)[Gal(a1-3)]Gal,-0.193
same,glycan array binding signal (z-score),[2],0.04
same,glycan array binding signal (z-score),[3],-0.112
same,glycan array binding signal (z-score),[4],-0.355
same,glycan array binding signal (z-score),[5],-0.19
same,glycan array binding signal (z-score),[6],3.04
same,glycan array binding signal (z-score),Gal(a1-3)Gal(b1-3)GlcNAc,-0.256
same,glycan array binding signal (z-score),Gal(a1-3)Gal(b1-4)Glc,-0.196
same,glycan array binding signal (z-score),[7],0.762
same,glycan array binding signal (z-score),[8],1.41
same,glycan array binding signal (z-score),Gal(a1-3)GalNAc,-0.254
same,glycan array binding signal (z-score),[9],2.55
same,glycan array binding signal (z-score),[10],-0.374
same,glycan array binding signal (z-score),[11],-0.341
same,glycan array binding signal (z-score),Gal(b1-3)Gal(b1-4)GlcNAc,-0.316
same,glycan array binding signal (z-score),Gal(b1-3)GlcNAc,-0.186
same,glycan array binding signal (z-score),[12],-0.144
same,glycan array binding signal (z-score),[13],-0.581
same,glycan array binding signal (z-score),[14],0.351
same,glycan array binding signal (z-score),Gal(b1-4)Glc6S,0.533
same,glycan array binding signal (z-score),[15],-0.071
same,glycan array binding signal (z-score),[16],6.16
same,glycan array binding signal (z-score),[17],1.28
same,glycan array binding signal (z-score),[18],-0.287
same,glycan array binding signal (z-score),[19],4.35
same,glycan array binding signal (z-score),[20],12.3
